Most compounds without a hit are left out; they make up all but 6% or so of the library.
D1 agonist = activates the human D1 dopamine receptor; HEK293 T-REx D1 cells, calcium flux, agonist mode; activation, % at 2 µM; 360,000 tested, 1% active; AID 504660; in the data active = activation above about 30%
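Inducible HEK293 T-REx D1 cells, force-coupled to calcium signalling, were plated at 4000 cells/well with tetracycline and held overnight at 30 C. After no-wash calcium dye loading, compound-evoked calcium rise over 180 s flagged agonists.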
D1 potentiator = human D1 dopamine receptor positive modulation | P21728 | HEK293 TREx D1 cells, calcium flux, dopamine EC20 potentiation | potentiation, % at 10 µM | 360,000 tested, 0.036% active | AID 504651; in the data active = potentiation above about 30%
DRD3 antagonist = D3 dopamine receptor (human) antagonism. P35462. D3R cells, DiscoveRx beta-arrestin luminescence, antagonist mode; stronger effect = lower value. AID 652054. max response, negative = inhibition, %. 360,000 tested, 2.5% active; in the data active = max response below about -50%; inconclusive = no clear call, values can overlap the other calls
Target sequence (P35462 whole entry, looked up): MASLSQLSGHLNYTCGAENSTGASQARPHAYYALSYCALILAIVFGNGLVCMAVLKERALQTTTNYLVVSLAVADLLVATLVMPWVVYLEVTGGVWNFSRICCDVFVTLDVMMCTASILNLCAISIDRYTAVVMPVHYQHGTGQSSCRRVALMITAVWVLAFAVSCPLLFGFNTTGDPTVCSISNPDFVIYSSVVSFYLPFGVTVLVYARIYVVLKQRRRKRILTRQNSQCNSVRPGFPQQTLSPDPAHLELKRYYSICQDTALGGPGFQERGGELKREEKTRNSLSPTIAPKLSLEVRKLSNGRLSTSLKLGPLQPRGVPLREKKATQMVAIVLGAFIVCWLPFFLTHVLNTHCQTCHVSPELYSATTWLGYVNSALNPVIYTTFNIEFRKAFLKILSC
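Cells plated overnight at 1500 cells/well, then exposed to library compounds with dopamine controls for 90 minutes at 37 degrees C. DiscoveRx reagent added for 30–60 minutes at room temperature; luminescence read, quantitative HTS format.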
D3 ag = agonists of human D3 dopamine receptor | P35462 | D3R DiscoveRx beta-arrestin cells, luminescence, 90 min | max activation, % | 410,000 tested, 0.58% active; in the data active = max activation above about 30%
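Agonist mode: compounds and dopamine controls were applied to plated cells for 90 min at 37 degrees C after an overnight attachment at 1500 cells/well. Luminescent read-out followed 30 - 60 minutes at room temperature with DiscoveRx detection reagent.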
D1 antag = human D1 dopamine receptor antagonism. P21728. HEK293 TREx D1 cells, calcium flux, dopamine EC80; stronger effect = lower value. activity change, negative = inhibition, % at 10 µM. 360,000 tested, 3.2% active. AID 504652; in the data active = activity change below about -30%
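Antagonism measured as reduced calcium response to an EC80 dopamine addition following 180 s compound pre-read; cells were inducible HEK293 Trex D1 plated overnight at 30 C, read kinetically at 1 cycle/sec.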
Large screens that a line does not name were inactive; ! = not active in a repeat.

COc1ccccc1N1CCN(C2CCN(C(=O)COc3ccccc3)CC2)CC1	DRD3 antagonist -61
Cc1ccc(O)c(NC(=O)c2cc([N+](=O)[O-])ccc2Cl)c1	D1 antag -30
CCn1c(CNc2ccccc2Cl)nnc1SCCN1CCCCC1	DRD3 antagonist -60
Cc1cccc(-c2noc(CNC(=O)c3ccccc3Br)n2)c1	none (no result: DRD3 antagonist)
COc1ccc(-c2ccc(CCC(=O)O)n2CC(=O)Nc2cccc(C(F)(F)F)c2)cc1	none (no result: DRD3 antagonist)
COc1cc(NC(=O)NC(C)c2c(-n3cccc3)sc3c2CCN(C)C3)cc(OC)c1 (centres undefined)	none (no result: DRD3 antagonist)
Cc1ccc(OCCNCc2ccccc2)c(C)c1	DRD3 antagonist -70
CCc1ccccc1NC(=O)c1sc(-n2nc(C)c(Cc3ccc4c(c3)OCO4)c2C)nc1C	none (no result: DRD3 antagonist)
Cc1cccn2c(=O)c3cc(C(=O)NCCc4ccccc4)c(=N)n(Cc4ccco4)c3nc12	DRD3 antagonist -100
CCOc1ccccc1NS(=O)(=O)c1c(C(=O)OC)sc2cccc(F)c12	none (no result: DRD3 antagonist)
CCOc1ccc(Nc2nnc(SCc3nc4ccccc4c(=O)[nH]3)s2)cc1	DRD3 antagonist -62
CCOc1ccc(C(=O)NCCn2cc(SCC(=O)Nc3ccccc3)c3ccccc32)cc1	none (no result: DRD3 antagonist)
COc1ccc([C@H]2CC(=O)C=C(c3ccc4c(c3)OCO4)C2)cc1OC	none
CCCCC(=O)N(C)c1c(C)nc2ccc(C(=O)N(C)CCN(C)C)cn12	none (no result: D1 agonist, D1 potentiator, D1 antag)
CC(CCc1ccccc1)NCC(O)COc1ccccc1 (centres undefined)	DRD3 antagonist -64
O=C1CCC(C(=O)OCC(=O)c2ccccc2)N1 (centres undefined)	none (no result: D1 antag)
CCCc1n[nH]c2c1C(=O)CC(C)(C)C2	D1 potentiator 33.1
COC(=O)c1cc2occc2n1CC(=O)Nc1ccc(N(C)C)cc1	none (no result: DRD3 antagonist)
O=C(O)CCc1nn2cc(-c3ccccc3)nc2[nH]c1=O	D1 antag -79
Cc1c(Cl)cccc1-n1nc(C)c2c(C)cc(=O)n(CC(=O)N3CCCc4ccccc43)c21	none (no result: DRD3 antagonist)
S=C(NC1CCCC1)NC1CC1	D1 antag -41
COC(=O)c1ccccc1NC(=O)c1ncoc1-c1ccco1	none (no result: DRD3 antagonist)
CCOC(=O)COc1ccc(S(=O)(=O)Nc2ccc(C)cc2)cc1	D1 agonist 45
Cc1ccc(C2C(C(=O)c3ccco3)=C(O)C(=O)N2c2ncccn2)cc1 (centres undefined)	none
O=C(Nc1cccc([N+](=O)[O-])c1)C1C2/C=C\CCCCC21 (centres undefined)	D1 antag -34
Cc1cccn2c(=O)c(C=O)c(Cl)nc12	none
CC(=O)/C(N=Nc1cc2c(c([N+](=O)[O-])c1C)C(C)(C)CC2(C)C)=C(\C)O	D3 ag 34
COc1ccc(-c2noc(CCC(=O)N3CCN(c4cccc(OC)c4)CC3)n2)cc1	D3 ag 44 (no result: D1 agonist, D1 potentiator, D1 antag)
COc1cccc(CNC(=O)c2ccc3c(c2)nc2n3CCCCC2)c1OC	none (no result: DRD3 antagonist)
Cc1ccccc1/C=C/C12NC(=O)CN1c1ccccc1C2(C)C (centres undefined)	D3 ag 31
CCOC(=O)c1nc2sc(C)c(C)c2c(=O)[nH]1	none (no result: D1 agonist, D1 potentiator, D1 antag)
O=C(c1cnn2c(C(F)(F)F)cc(-c3cccs3)nc12)N1CCN(C(c2ccccc2)c2ccccc2)CC1	D1 antag -47
Cc1cc(=O)[nH]c(SCc2nc3ccccc3s2)n1	none
COc1ccccc1N1CCN(CC(=O)NCc2ccc(Cl)cc2)CC1	DRD3 antagonist -70
CC(=O)c1ccc(NS(=O)(=O)c2cc(-c3cc(C)no3)ccc2C)cc1	none (no result: DRD3 antagonist)
CCCC(=O)NC(c1ccc(C)cc1)c1ccc2cccnc2c1O (centres undefined)	D3 ag 31.4
Cc1c(C(=O)NCc2ccccc2Cl)sc2nc3n(c(=O)c12)CCCCC3	none (no result: DRD3 antagonist)
COc1cc(SC)ccc1C(=O)N1CCn2c3c(c4cc(C)ccc42)CCCC31 (centres undefined)	none (no result: DRD3 antagonist)
CC(=O)c1ccc(Oc2ccc(C(C)=O)cc2)cc1	none
COc1ccc(-n2nc3c(N4CCC(C(=O)NCc5ccccc5C)CC4)nnc(C)c3c2C)cc1	D1 agonist 76!
Cc1cnc(CN2CCCC(C(=O)c3ccc4c5c(cccc35)CC4)C2)[nH]1 (centres undefined)	DRD3 antagonist -53
CSc1ccccc1NS(=O)(=O)c1ccc2c(c1)OCCO2	DRD3 antagonist -85.2
O=C(OCCN1C(=O)c2ccccc2C1=O)c1cc(S(=O)(=O)N2CCOCC2)ccc1Cl	none
COC(=O)c1ccc(OCCN2CCCCCC2)cc1	none
CCC(C)NC(=O)CSc1nc2cc3c(cc2c(=O)n1CCCCCC(=O)NCc1ccc2c(c1)OCO2)OCO3 (centres undefined)	none (no result: DRD3 antagonist)
Cc1ccc(-n2nc3c(N4CCCC(C(=O)NCc5ccccc5C)C4)nnc(C)c3c2C)cc1 (centres undefined)	D1 agonist 44, D1 potentiator 53 (no result: DRD3 antagonist)
O=c1cc(CN2CCN(c3ccccc3F)CC2)c2cc3c(cc2o1)CCCC3	DRD3 antagonist -61.9
C=CCn1c(N)cc(=O)nc1SC(C)C(=O)Nc1ccc(C(=O)OCC)cc1 (centres undefined)	D1 antag -35.3
CCOC(=O)C1(CC2CC2)CCN(S(=O)(=O)/C=C/c2ccccc2)CC1	D1 antag -80
O=C(CSc1ccc(-c2ccc(Cl)cc2)nn1)Nc1ccc2c(c1)OCCO2	D1 antag -31
CCN(CC)CCNC(=O)Cn1c(=O)c2cccn2c2ccc(F)cc21	none
COc1cc(C(=O)NNC(=S)NC(=O)c2ccc(Cl)cc2)cc(OC)c1OC	D1 agonist 60
N#CC(c1ccccc1)c1ccc2c(C(F)(F)F)cc(C(F)(F)F)nc2n1 (centres undefined)	DRD3 antagonist -80.2
COc1ccc2c(c1)c1c(c(=O)n(-c3ccc(OC)c(OC)c3)c(=O)n1Cc1ccccc1F)n2C	none (no result: DRD3 antagonist)
O=C1CCC(C(=O)N2CCCC(C(=O)c3ccc4c5c(cccc35)CC4)C2)=NN1 (centres undefined)	D1 antag -33
CCNc1nc(NCC)nc(Nn2cnnc2)n1	D1 antag -38
Cc1nnc(N2C(=O)C(O)=C(C(=O)c3ccco3)C2c2ccc(F)cc2)s1 (centres undefined)	D1 agonist 35.7
CC(NC(=O)c1ccco1)C(=O)N1CCN(C(c2ccccc2)c2ccccc2)CC1 (centres undefined)	D1 antag -32.2
OCCn1c(-c2ccc3c(c2)OCO3)csc1=Nc1ccccc1	DRD3 antagonist -70.3
Cc1[nH]nc(SCC(=O)Nc2cccc(O)c2)c1[N+](=O)[O-]	none
COc1ccc2c(c1)c1c(c(=O)n(Cc3ccccc3)c(=O)n1CC(=O)Nc1ccccc1OC)n2C	none (no result: DRD3 antagonist)
COC(=O)C(/C=N/OCc1ccc([N+](=O)[O-])cc1)NC(=O)c1ccccc1 (centres undefined)	D1 agonist 30
CCOc1ccc(-c2nnc(SCC(=O)NCc3ccc(Cl)cc3)o2)cc1	none (no result: DRD3 antagonist)
O=C(Nc1cc(Cl)cc(Cl)c1)c1cc(S(=O)(=O)N2CCc3ccccc3C2)ccc1F	none (no result: DRD3 antagonist)
Cc1ccc(S(=O)(=O)CC(=O)Nc2nc3c(C)cc(C)cc3s2)cc1	none (no result: DRD3 antagonist, D1 antag)
O=C1NC(=S)/C(=C\c2ccc(-c3ccccc3Cl)o2)S1	none
Cc1ccc(NC(=O)[C@H](CSCc2ccccc2)N2Cc3ccccc3C2=O)cc1	D1 antag -34.1 (no result: DRD3 antagonist)
Cc1cc(C)cc(-n2ccn(CC(=O)Nc3ccccc3C(F)(F)F)c(=O)c2=O)c1	none (no result: DRD3 antagonist)
Cc1ccc(-c2c(C(=O)N3CCN(c4cccc(C)c4)C(C)C3)oc(=O)c3ccccc23)cc1 (centres undefined)	D1 antag -37 (no result: DRD3 antagonist)
